Results from PubChem BioAssay AID493056 (National Center for Advancing Translational Sciences (NCATS), 2011).
Screen size: about 360,000 compounds; about 2,400 (0.67%) were called active. This excerpt belongs to a sample that is enriched for actives. Unmarked numbers belong to inactive results. Rule as the data show it: active = enhancement above about 30%; inactive = the rest.

The molecules below were run against Thyrotropin-releasing hormone receptor (Homo sapiens) (UniProt P34981) (assay: qHTS for Small Molecule Agonists and Allosteric Enhancers of Human TRH Receptor: Primary Screen for Enhancers). Settings: TRHR cells, fluo-8 calcium fluorescence, EC20 TRH enhancement; at 2 µM; active compounds read high.
Thyrotropin-releasing hormone receptor (Homo sapiens), sequence (P34981 whole entry, looked up): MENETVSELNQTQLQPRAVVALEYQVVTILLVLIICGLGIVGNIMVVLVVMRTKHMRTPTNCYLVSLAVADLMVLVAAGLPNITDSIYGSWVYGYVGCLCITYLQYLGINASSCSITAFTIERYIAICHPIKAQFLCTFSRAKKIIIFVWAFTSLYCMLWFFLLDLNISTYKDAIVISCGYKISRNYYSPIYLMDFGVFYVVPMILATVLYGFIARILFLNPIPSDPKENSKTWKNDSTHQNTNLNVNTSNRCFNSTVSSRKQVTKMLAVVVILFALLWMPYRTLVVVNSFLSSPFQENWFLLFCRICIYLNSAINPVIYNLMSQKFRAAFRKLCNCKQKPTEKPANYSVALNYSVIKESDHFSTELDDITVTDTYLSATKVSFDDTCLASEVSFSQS
Description: NIH Chemical Genomics Center [NCGC] NIH Molecular Libraries Probe Centers Network [MLPCN] MLPCN Grant: MH089816-01 Assay Submitter (PI): Marvin Gershengorn This project aims to identify small drug-like molecules that activate (agonists) the thyrotropin releasing hormone (TRH) receptor (TRHR) or enhance its TRH-stimulated activity (allosteric enhancers). TRHR, a drug-accessible cell surface receptor expressed in specific brain regions, and its ligand TRH have been implicated in several central nervous system disorders, including depression and anxiety. Small molecule TRHR agonists or allosteric enhancers that are metabolically stable and able to cross the blood-brain barrier might serve as probes to elucidate the roles of brain TRH receptors in animal models, and might be valuable as lead compounds for the development of drugs to treat patients with central nervous system disorders. Upon TRHR-Gq activation in TRHR cells, intracellular calcium is released from stores in the endoplasmic reticulum. […] This primary screen measures compound-induced enhancement of an EC20 stimulation of the receptor by its native ligand.
For the HTS assay freshly prepared cells are plated at a density of 2000/well in 3 ul of complete DMEM medium containing 10% serum in 1536-well plates and cultured over night at 37 C in a humidified incubator with 5% CO2. The next day, 2 ul of a no wash calcium dye (ABD Bioquest) was added to the cells and plates were incubated at room temperature for 1 hour. For the assay, assay plates were loaded into the FDSS kinetic plate reader. A 10 cycle (1 second/cycle) baseline measurement is taken and then the FDSS online 1536 pintool delivers 23 nl of compound library (as well as TRH controls) to the plate. The plate is measured for kinetically at 1 cycle/sec for 180 seconds and is considered to be the agonist portion of the assay (eg, compounds which activate a positive calcium response during this portion are flagged as potential agonists). Following the 180 second read, 1 ul of either an EC20 (positive modulation assay) is delivered by an onboard pipette head. Measurements are taken kinetically for an additional 180 seconds. TRHR FDSS Screening Protocol 1. Reagent, 3 uL 2000 cells/well 1536 TC treated Black plate in media containing 10% FCS 2. Time, 18 hours, 33.5C 5% CO2 (cells grown at 37C) 3. Reagent, 2 uL ABD fluo-8 Ca dye 4. Time, 30 min-1.5hrs hours, Room temp (6 plates/batch) 5. Detector, EX 480/EM 530C, FDSS 10 cycles baseline (1sec/cycle) 6. Compound, 23 nL of stock solution from library 7. Detector, EX 480/EM 530C, FDSS 230 cycles (1sec/cycle) Agonist mode 8. Compound, 1 ul EC20 of TRH made up in HEPES HBSS, 10 nM final 9. Detector, EX 480/EM 530C, FDSS 100 cycles (1sec/cycle) Potentiator mode
Also: 0% is about no effect.

Going from `CCC/C(=N\O)c1c[nH]c2ccccc12` to `COc1ccc(CNCCc2c[nH]c3ccccc23)cc1OC`, the enhancement rises from -0.263% to 8.12%.

Compared with `Cc1ccc(-n2c(/C=C/c3cccc(C(F)(F)F)c3)nc3ccccc3c2=O)cc1`, `Cc1ccc(-c2nc3ccccc3c(=O)n2-c2ccc(Br)cn2)cc1` is higher in enhancement: -5.54% for the first, 3.56% for the second.

Compared with `O=C(c1cc(S(=O)(=O)N2CCOCC2)ccc1F)N1CCC2(CC1)OCCO2`, `O=C(OCCN1CCOCC1)C1(c2ccccc2)CCCC1` is lower in enhancement: 5.79% for the first, -3.33% for the second.

First: CC(C)Oc1cccc(C(=O)C2CCCN(C3CCOCC3)C2)c1 (stereo not given)
Second: CC(C)(C)c1ccc(OC(=O)N2CCCCC2)cc1
The enhancement of the first is higher: 5.95% for the first, 2.54% for the second.

Compared with `CC(C)c1ccc(OCC(=O)N2CCN(C)CC2)c(Br)c1`, `CC(C)N(CC#CCC1(O)c2ccccc2-c2ccccc21)C(C)C` is higher in enhancement: -3.04% for the first, -0.877% for the second.

First: Cc1cccc(Cn2cccc(C(=O)Nc3ccc4c(c3)OCCO4)c2=O)c1
Second: CCC(C)n1c(O)c(/C=N/Nc2nc3c(c(=O)n(C)c(=O)n3C)n2C)c(=O)[nH]c1=S (stereo not given)
The enhancement of the first is higher: -1% for the first, -2.9% for the second.

With `C/C(CCc1c[nH]c2ccccc12)=N\O` the enhancement was 30.5% (active).
With `CCOP(=S)(OCC)C(O)CCCCCn1c(=O)c(F)cn(C2CCCO2)c1=O` (stereo not given) the enhancement was 31.8% (active).
`C[N+]1(C)CCOC(O)(c2ccc(-c3ccc(C4(O)C[N+](C)(C)CCO4)cc3)cc2)C1` (stereo not given) was tested, and the enhancement was 36.7% (active).
